Reference: PubChem BioAssay AID743279 (National Center for Advancing Translational Sciences (NCATS), 2014)
Out of some 360,000 compounds screened, about 17,000 (4.7%) were called active. Inconclusive results (about 5%) are left out. The sample holds actives, similar compounds and a random draw of the others, so the mix is not that of the screen. A number with no mark means an inactive call. No stated cut-off is given here; in the data, active means activity change below about -50%; inconclusive means mostly about -30% to -49%; inactive means weaker than that.

Assay: qHTS for Inhibitors of Inflammasome Signaling: IL-1-beta AlphaLISA Primary Screen
Conditions: THP-1 LPS/ATP IL-1B secretion, 16 h; at 57.5 µM, stronger effect = lower value
Summary of the method: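 Secreted IL-1B measured by AlphaLISA bead assay after 16 h compound exposure of THP-1 cells; compounds (final up to 57.5 uM) added 1 h before LPS (250 ng/mL) and ATP (1.25 mM) stimulation; lower signal means less secretion.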
On the % scale 0 is the no-effect control and ±100 the full control effect.

Structure (SMILES) | activity change
O=C(Nc1nccs1)c1cc(S(=O)(=O)N2CCOCC2)c(Cl)cc1Cl | -105% (active)
COc1ccc(C(=O)N2CCCCC2c2cc(C(=O)Nc3ccc(F)c(Cl)c3)no2)cc1 (stereo not given) | -4.59%
Clc1ccc(C[n+]2cc(-c3ccc(Cl)cc3)n3c2CCC3)cc1 | -53.1% (active)
O=C1CC(c2ccccc2)C(=O)N2C(=O)CC(c3ccccc3)C(=O)N12 (stereo not given) | -11.1%
Cn1c(NC(=O)c2ccccc2)nc2ccccc21 | 35.1%
CCc1nc2ccc(C(=O)N3CCN(S(=O)(=O)CC)CC3)cn2c1N(C=O)CCC(C)C | 36.3%
COC(=O)C(NC(=O)c1ccc(OC)cc1)(Nc1ncc(S(=O)(=O)c2ccc([N+](=O)[O-])cc2)s1)C(F)(F)F (stereo not given) | -99.1% (active)
O=C(NC1CCCCC1)c1ccc(CNc2c(N3CCOCC3)c(=O)c2=O)cc1 | -13.2%
CCOc1ccc(C(C)C)cc1S(=O)(=O)n1nc(C)cc1C | 0%
Cc1sc2ccccc2c1CNC[C@H]1O[C@@H](n2ccc(=O)[nH]c2=O)[C@H](O)[C@@H]1O | -9.54%
CSc1ccccc1NC(=O)COC(=O)CCCOc1ccc(C)cc1 | 13.8%
CCC(=O)Nc1ccc(Nc2nc(Cl)nc(Nc3ccc(NC(=O)CC)cc3)n2)cc1 | -8.11%
COc1cccc(OCC(=O)NCCS(=O)(=O)N2CCN(c3ccccc3)CC2)c1 | 21%
Clc1ccccc1Nc1nc(NCc2cccs2)nc2ccsc12 | 42.9%
Cc1cccc(C)c1NC(=O)CN(C)C(=O)CCC(=O)c1ccccc1 | -6.47%
CCc1nc2c(OCc3ccc(F)c(F)c3)cccn2c1N(C)C(=O)c1ccco1 | 10.9%
COC(=O)c1cccc(N2C(=O)C3C4C=CC(CC4)C3C2=O)c1 (stereo not given) | 15.7%
CC(CO)NCC12CC3CC(CC(C3)C1)C2 (stereo not given) | 4.35%
CC(=O)NCCC(=O)Nc1nc(-c2ccc3c(c2)OCCO3)cs1 | 15.5%
Cc1c(NS(=O)(=O)c2ccc(NC3CCCC3)c([N+](=O)[O-])c2)c(=O)n(-c2ccccc2)n1C | -9.94%
C#CCOCCOCCOCCNc1nc(N2CCN(C(=O)[C@H](C(C)C)n3cc(CCO)nn3)CC2)nc(N2CCN(C(=O)[C@H]([C@@H](C)CC)n3cc(CCCN=C(N)N)nn3)CC2)n1 | -5.99%
COCOCCn1cc(CN2CCS(=O)(=O)N(Cc3ccc(-c4cccc(N(C)C)c4)cc3)C(CC(C)C)C2=O)nn1 (stereo not given) | -1.55%
CC1C(=O)Nc2ccccc2N1C(=O)c1ccc(F)cc1F (stereo not given) | 10.1%

Structure (SMILES) | activity change
Cc1c(C#N)c(NC(=O)c2ccccc2)n(Cc2ccccc2)c1C | -78.4% (active)
OC[C@@H]1CN(Cc2cccs2)C[C@H](n2cnc3c(NC4CCCC4)ncnc32)O1 | -3.1%
Cc1cc2c(cc1C)N1C(=O)c3cc4ccccc4cc3NC(=O)C1C(=O)N2 (stereo not given) | 0%
CC(C)Cn1cc(-c2cncc3nccn23)cn1 | -7.82%
COc1ccc(C2Nc3ccccc3C(=O)N2c2ccc(F)cc2)cc1Cn1nnc2ccccc21 (stereo not given) | -12.7%
CCCCN(C=O)c1c(CC)nc2c(OCc3ccccc3C(=O)OC)cccn12 | 0%
CCOC(=O)C1(Cc2ccc(Cl)cc2)CCN(C(=O)C2=NNC(=O)CC2)CC1 | 5.99%
COC1=NC2=NCCN2C(OC)=N1 | 0.792%
CC(=O)N1CCc2cc(Br)cc(S(=O)(=O)CCC(=O)Nc3c(C)n(C)n(-c4ccccc4)c3=O)c21 | 4.54%
O=C1CCC(C(=O)N2CCC(O)(c3ccccc3)CC2)CN1CCc1ccccc1 (stereo not given) | -11.9%
COC(=O)c1ccc(Oc2nc(NC(C)C)nc(SC)n2)cc1 | 19.1%
CC(=NNC(=S)N1CCCCCC1)c1ccccn1 | -106% (active)
CC(C)[C@H](NC(=O)c1ccccc1F)C(=O)Nc1cccc(S(=O)(=O)N2CCOCC2)c1 | 13.4%
CCCCCCCCn1c2c(c(=N)c3c1CCC3)CCCC2 | -89.8% (active)
O=C(COc1ccc(Cl)cc1)NCCS(=O)(=O)N1CCN(c2ccc(F)cc2)CC1 | 0.652%
O=C(Nc1cc(Br)ccc1F)c1nc[nH]c1C(=O)NCc1ccccc1 | -4.71%
COc1ccc(CC(=O)NCc2nnc(SCC(=O)Nc3ncc(C)s3)n2C)cc1 | 15.7%
CCOC(=O)c1cc(-c2sc(NC(=O)c3ccccc3)nc2C)n(Cc2ccccc2)n1 | -3.85%
COc1ccccc1-c1nn(Cc2ccccc2)cc1C(=O)N1CCN(c2ncccn2)CC1 | 1.02%
CC(=O)N1CCN(CC(=O)Nc2ccc(SC(F)F)cc2)CC1 | 8.74%
Brc1c(CSc2nncc3ccccc23)nc2ccccn12 | -74% (active)
Cc1ccccc1S(=O)(=O)NC(=O)C1(C)CCN1C(=O)C1(c2ccccc2)CCCC1 (stereo not given) | 31.4%
COC(=O)c1ccc(NCC(=O)c2ccccc2)cc1 | -20.4%

Structure (SMILES) | activity change
COc1ccc(NC(=O)N(C)C[C@@H]2OCc3cn(nn3)CCCC(=O)N([C@H](C)CO)C[C@H]2C)c(OC)c1 | 9.8%
CC(NCc1ccccc1OC1CCCC1)c1ccccc1 (stereo not given) | -82.2% (active)
COc1ccc(C2(C)NC(=O)N(CC(=O)c3ccc4c(c3)OCO4)C2=O)cc1 (stereo not given) | 6.28%
CCOc1ccc(S(=O)(=O)N2CCN(C(=S)NCC3CCCO3)CC2)cc1 (stereo not given) | 8.09%
FC(F)Oc1ccccc1NC(=S)Nc1cccc(Cl)c1Cl | 23.7%
CC1=CC(C)(C)Nc2ccc(OC(=O)CN3C(=O)C4CCCCC4C3=O)cc21 (stereo not given) | -97.6% (active)
CCOc1ccccc1N1CCN(C(=O)COc2ccc3c(C)cc(=O)oc3c2)CC1 | 23%
Cc1nc(N2CCC(C)CC2)c2c(C)c(C(=O)Nc3cc(F)ccc3C)sc2n1 | -93.6% (active)
O=C(c1ccncc1)N1CCN(c2ccc3ccccc3n2)CC1 | 5.08%
CC(=O)Nc1cccc(-c2ccnc3c2CC(C)(C(=O)NCc2ccccc2)O3)c1 (stereo not given) | 92.1%
COCCCn1cc(CN2CC(N(C)C)CS2(=O)=O)nn1 (stereo not given) | 21.9%
COc1cc(NC(=O)c2cc(-c3ccc(F)cc3OC(C)C)n[nH]2)cc(OC)c1OC | -6.74%
Cc1csc(=O)n1CCC(=O)OCC(=O)Nc1ccc(N2CCOCC2)cc1 | 0%
Cc1ccc(-c2nc3c(C)cc(Br)cn3c2Cc2ccccc2)cc1 | 58%
Cn1cc(C2OC(=O)c3ccccc32)c2ccccc21 (stereo not given) | -66% (active)
Oc1cccc(CCc2ccccn2)c1 | -8.08%
O=C1[C@H]2[C@@H](c3ccc(Cl)cc3)N3C(=O)N(c4cccc(F)c4)C(=O)[C@@]3(Cc3ccccc3)[C@H]2C(=O)N1C1CCCCC1 | -4.9%
COc1ccc(CC(=O)Nc2ccccc2NC(=O)c2ccco2)cc1OC | 12.9%
CC(=O)NCCNC(=O)c1cc(-c2cccc3ccccc23)nc2ccccc12 | 0.0656%
Cc1cccc(N2CCN(C(=O)/C=C/c3ccco3)CC2)c1C | -12.5%
CC1(C)OC(=O)C2=C(C[C@@H](C3CCCCC3)O[C@@H]2c2ccc(Cl)cc2)O1 | 0%
N#CCSc1ccccc1NC(=O)CN1C(=O)NC(CCc2ccccc2)C1=O (stereo not given) | 12.1%
COCOCCn1cc(CN2CCS(=O)(=O)N(Cc3ccc(-c4ccc(OC)cc4)cc3)C(CC(C)C)C2=O)nn1 (stereo not given) | -56.9% (active)

Structure (SMILES) | activity change
CCCCCc1c(Cc2ccccc2)ncn1CCc1ccccc1OC | -55.8% (active)
C[C@H](NC(=O)[C@@H]1CCCN1C(=O)[C@@H]1CCCN1C(=O)c1ccccc1)c1ccccc1 | 9.38%
Nn1cnnc1N/N=C/c1cc([N+](=O)[O-])c(Cl)cc1Cl | -61.8% (active)
CC=CCn1c(SCCCc2ccccc2)nc2c1c(=O)[nH]c(=O)n2C | 34.7%
COc1ccccc1C(=O)NC(CCSC)C(=O)N1CCN(C(C)=O)CC1 (stereo not given) | -2.96%
COc1ccc(CC(=O)Nc2nc(-c3ccc(F)c(F)c3)cs2)cc1OC | -67.5% (active)
Fc1ccc(-c2ccc(-c3nn4c(-c5ccco5)nnc4s3)o2)cc1 | -8.52%
CC1(C(=O)Nc2ccccc2Br)CCN1C(=O)CC1CC1 (stereo not given) | 13.2%
CCOC(=O)CSc1nnc(CNc2ccc(F)cc2)o1 | 3.99%
Cc1ccc(C(=O)N[C@H](C(=O)N2CCN(c3ncccn3)CC2)C(C)C)cc1 | -11.5%
OC(CNCC1CCCO1)Cn1c2ccc(Br)cc2c2cc(Br)ccc21 (stereo not given) | -62.5% (active)
COc1cc(Cn2c3ccc(NC(=O)CC(C)c4ccccc4)cc3c(=O)n2C)ccc1F (stereo not given) | -18%
CCOC(=O)[C@]12CCCC=C1N(CCC1=CCCCC1)C(=O)[C@H](CC(=O)NCCCCc1ccccc1)C2 | -17.5%
CNC(=O)c1cccc2nc3ccccc3nc12 | -78.6% (active)
COCOc1cccc(CN2CCC(C)(Oc3ccc(SC)cc3)C2)c1 (stereo not given) | -9.11%
CCCOC(=O)c1ccc(N2C(=O)c3ccccc3C2=O)cc1 | 17.6%
Nc1nnnn1/N=C/c1cc([N+](=O)[O-])ccc1O | 0%
O=C(Nc1ccnn1C1CCN(C/C=C/c2ccc(F)cc2)CC1)C1CCCC1 | -71.6% (active)
Cc1ccc(S(=O)(=O)Nc2ccc3c(c2)C(=O)N([C@H](C)CO)C[C@@H](C)[C@@H](CN(C)C(=O)Nc2cccc4ccccc24)O3)cc1 | -20.3%
CCCCOCCCNC(=O)C[C@@H]1C[C@@]2(C(=O)OC)CCCCC=C2N(CCC2=CCCCC2)C1=O | -57.4% (active)
Cc1nnc(N(Cc2ccco2)C(=O)c2ccno2)s1 | -16.2%
